Outcome and AC50 data for 14 molecules are collected here from PubChem BioAssay (EPA / NIEHS).

What all share (conditions): mRNA level, 48 h; actives raise or lower the signal
Read-out in experiment [1]: adenosine kinase (ADK) gene, ADK (gene 132)
The experiment is described as follows: LTEA_HepaRG_ADK: Life Technologies and Expression Analysis (LTEA) Assay for adenosine kinase (ADK) gene using HepaRG (AID 2283471). An outline of the steps: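 ADK expression quantified by qRT-PCR, normalised to three housekeeping genes, after 48 h exposure of HepaRG cells to eight concentrations (top 100 uM, half-log steps, duplicate, 0.5% DMSO). Up- or down-regulation fitted relative to vehicle.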

Read-out in experiment [2]: Alpha-fetoprotein (AFP) gene, AFP (gene 174)
Briefly: LTEA_HepaRG_AFP: Life Technologies and Expression Analysis (LTEA) Assay for Alpha-fetoprotein (AFP) gene using HepaRG (AID 2283472). The method, boiled down: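 qRT-PCR (Fluidigm TaqMan) readout of AFP transcript, normalized to three housekeeping genes, fitted bidirectionally against 0.5% DMSO baseline. HepaRG cells received chemicals for 48 h in serum-free induction medium, top concentration 100 uM, half-log steps.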

Read-out in the next experiment: BCL2L11 (gene 10018)
Briefly: LTEA_HepaRG_BCL2L11: Life Technologies and Expression Analysis (LTEA) Assay for Bcl-2 (BCL2L11) gene using HepaRG (AID 2283473). An outline of the steps:
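HepaRG, 48 h exposure, 8-pt half-log series from 100 uM in 0.5% DMSO, duplicates; qRT-PCR (Fluidigm TaqMan) for BCL2L11, housekeeping-normalized; bidirectional curve fit relative to DMSO baseline.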

Read-out in experiment [3]: Apolipoprotein A-V (APOA5) gene, APOA5 (gene 116519)
The experiment is described as follows: LTEA_HepaRG_APOA5: Life Technologies and Expression Analysis (LTEA) Assay for Apolipoprotein A-V (APOA5) gene using HepaRG (AID 2283474). The method, boiled down:
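HepaRG, 48 h chemical exposure in serum-free induction medium, 8-pt half-log series (top 100 uM), 0.5% DMSO vehicle, duplicates. Readout: APOA5 mRNA by qRT-PCR, housekeeping-normalized; bidirectional fit vs DMSO baseline.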

Read-out in experiment [4]: Apoptosis regulator Bcl-2 (Homo sapiens) (UniProt P10415)
The experiment is described as follows: LTEA_HepaRG_BCL2: Life Technologies and Expression Analysis (LTEA) Assay for Bcl-2 gene using HepaRG (AID 2283475). An outline of the steps: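 qRT-PCR read-out (Fluidigm TaqMan) of BCL2 transcript, normalised to three housekeeping genes, after 48 h chemical exposure of HepaRG cells; 8-point half-log series, top 100 uM, 0.5% DMSO vehicle. Gain or loss of signal fitted relative to DMSO baseline.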

Read-out in experiment [5]: Bcl-2 (BID) gene, BID (gene 637)
The experiment is described as follows: LTEA_HepaRG_BID: Life Technologies and Expression Analysis (LTEA) Assay for Bcl-2 (BID) gene using HepaRG (AID 2283476). The method, boiled down: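 HepaRG, 48 h exposure, 8-pt half-log series, top 100 uM, 0.5% DMSO vehicle, duplicates. Readout: BID mRNA by TaqMan qRT-PCR; housekeeping-normalized; bidirectional curve fit vs DMSO baseline.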

Read-out in a further experiment: Caspase-3 (Homo sapiens) (UniProt P42574)
Briefly: LTEA_HepaRG_CASP3: Life Technologies and Expression Analysis (LTEA) Assay for cysteine-aspartic acid protease (CASP3) using HepaRG (AID 2283477). An outline of the steps:
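HepaRG, 48 h exposure, 8 conc. (top 100 uM, half-log steps, duplicate), 0.5% DMSO vehicle; qRT-PCR of CASP3 transcript, housekeeping-normalised (ACTB/GAPDH/POLR2A); bidirectional curve fit vs DMSO baseline.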

Read-out in experiment [6]: Cytochrome P450 (CYP1A2), CYP1A2 (gene 1544)
The experiment is described as follows: LTEA_HepaRG_CYP1A2: Life Technologies and Expression Analysis (LTEA) Assay for Cytochrome P450 (CYP1A2) using HepaRG (AID 2283479). The method, boiled down:
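HepaRG, 48 h exposure, top 100 uM, half-log 8-pt, 0.5% DMSO vehicle, duplicates. Readout: TaqMan qRT-PCR of CYP1A2 mRNA, housekeeping-normalized (ACTB/GAPDH/POLR2A). Gain/loss fit relative to DMSO baseline.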

Read-out in experiment [7]: cysteine-aspartic acid protease (CASP8), CASP8 (gene 841)
The experiment is described as follows: LTEA_HepaRG_CASP8: Life Technologies and Expression Analysis (LTEA) Assay for cysteine-aspartic acid protease (CASP8) using HepaRG (AID 2283480). An outline of the steps: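 Concentration-response in duplicate up to 100 uM (half-log steps, 0.5% DMSO) on differentiated HepaRG cultures for 48 h. Expression change of CASP8 mRNA is determined by TaqMan qRT-PCR with housekeeping-gene normalization.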

Read-out in experiment [8]: Cytochrome P450 (CYP24A1), CYP24A1 (gene 1591)
The experiment is described as follows: LTEA_HepaRG_CYP24A1: Life Technologies and Expression Analysis (LTEA) Assay for Cytochrome P450 (CYP24A1) using HepaRG (AID 2283478). The method, boiled down:
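qRT-PCR read-out: CYP24A1 transcript levels normalized to three housekeeping genes, bidirectional curve fits against 0.5% DMSO baseline. Human HepaRG cells treated 48 h with chemicals at eight concentrations from 100 uM in half-log steps.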

Usually AC50 stands for the concentration at which the activity in the assay is half-maximal.

Calls of active or inactive are those of the source. Rule for the calls: active = hit-call score of the fitted dose curve at least 0.9, where 1 is the maximum; inactive = score below 0.9.

Chain of Apoptosis regulator Bcl-2 (Homo sapiens) (P10415 whole entry, looked up): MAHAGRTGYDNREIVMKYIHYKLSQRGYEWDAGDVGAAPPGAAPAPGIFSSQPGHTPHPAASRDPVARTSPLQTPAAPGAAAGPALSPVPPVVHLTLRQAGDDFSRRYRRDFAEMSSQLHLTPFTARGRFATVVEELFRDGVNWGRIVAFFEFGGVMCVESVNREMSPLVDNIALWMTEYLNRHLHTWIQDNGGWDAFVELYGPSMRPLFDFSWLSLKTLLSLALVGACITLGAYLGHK
Chain of Caspase-3 (Homo sapiens) (P42574 whole entry, looked up): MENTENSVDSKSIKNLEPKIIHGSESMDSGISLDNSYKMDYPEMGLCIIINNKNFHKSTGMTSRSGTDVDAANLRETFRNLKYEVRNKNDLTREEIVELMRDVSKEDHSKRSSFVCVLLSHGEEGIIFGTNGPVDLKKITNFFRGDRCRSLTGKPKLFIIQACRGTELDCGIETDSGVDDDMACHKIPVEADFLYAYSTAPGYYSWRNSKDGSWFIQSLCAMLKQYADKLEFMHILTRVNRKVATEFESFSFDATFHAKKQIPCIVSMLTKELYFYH

With `OCCCl`, the result (in experiment [1]; in experiment [2]; with BCL2L11 (gene 10018); in experiment [3]; in experiment [4]; in experiment [5]) was inactive. Further, the outcome (with Caspase-3 (Homo sapiens); in [6]; in experiment [7]) was inactive.
For `CC(C)N(Cc1ccccc1)C(=O)C(C)(C)C`, the result (in experiment [1]; in experiment [2]; with BCL2L11 (gene 10018); in experiment [3]; in [4]; in experiment [5]) was inactive. The molecule was classed as inactive (with Caspase-3 (Homo sapiens); in experiment [6]; in experiment [7]).
As for `CCOc1cccc(C2(N3CCN(c4ccccc4)CC3)CCC(C)CC2)c1` (stereo unspecified), the outcome (in experiment [1]; in experiment [2]; in the experiment with BCL2L11 (gene 10018); in experiment [3]; in experiment [4]; in experiment [5]) was inactive. The molecule was classed as inactive (with Caspase-3 (Homo sapiens); in experiment [7]). Also, the concentration at half-maximal activity (AC50) in experiment [6] was 16.6 µM (active).
Regarding `COP(=S)(OC)SCN1C(=O)c2ccccc2C1=O`, the outcome (in experiment [1]; in [2]; in the experiment with BCL2L11 (gene 10018); in [3]; in experiment [4]; in experiment [5]) was inactive. Moreover, the molecule was called inactive (with Caspase-3 (Homo sapiens); in [7]). In experiment [6], the concentration at half-maximal activity (AC50) was 22.3 µM (active).
Consider `O=C(Nc1ccccc1)c1ccccc1I`, for which the call (in experiment [1]; in the experiment with BCL2L11 (gene 10018); in experiment [3]; in [4]; in experiment [5]; with Caspase-3 (Homo sapiens)) was inactive. Besides, the call in experiment [7] was inactive. Further, the AC50 was 50 µM (active) in experiment [2] and 10.4 µM (active) in [6].
Consider `c1ccc2c(c1)oc1ccccc12`, for which the result (in experiment [1]; in experiment [2]; in the experiment with BCL2L11 (gene 10018); in experiment [3]; in [4]; in [5]) was inactive. Also, the outcome (with Caspase-3 (Homo sapiens); in experiment [7]) was inactive. Further, the concentration at half-maximal activity (AC50) in [6] was 50 µM (active).
With `Nc1cc(Cl)cc(C(=O)O)c1Cl`, the molecule was called inactive (in [1]; with BCL2L11 (gene 10018); in experiment [3]; in experiment [4]; in [5]; with Caspase-3 (Homo sapiens)). In addition, the result in experiment [8] and in experiment [7] was inactive. Also, in experiment [6], the AC50 is 50 µM (active).
For the molecule `O=C(N[C@H](c1ccccc1)[C@@H]1CN2CCC1CC2)c1c(Cl)ccc(C(F)(F)F)c1Cl`, the concentration at half-maximal activity (AC50) was 58 µM (active) in experiment [1]; 22.8 µM (active) in [2]; 11.3 µM (active) with BCL2L11 (gene 10018); 72.6 µM (active) in [3]; 70 µM (active) with Caspase-3 (Homo sapiens); 84.6 µM (active) in experiment [6]. The AC50 in experiment [7] was 73.7 µM (active). The result in [4] and in experiment [5] was inactive.
For the molecule `CCCCCCCCOC(=O)c1ccc(C(=O)OCCCCCCCC)c(C(=O)OCCCCCCCC)c1`, the molecule was called inactive (in [1]; in [2]; with BCL2L11 (gene 10018); in [3]; in [4]; in experiment [5]). In addition, the outcome (with Caspase-3 (Homo sapiens); in [7]) was inactive. Also, the AC50 in experiment [6] is 50.5 µM (active).
Regarding `Clc1ccccc1Cl`, the result (in experiment [1]; in [2]; with BCL2L11 (gene 10018); in experiment [3]; in experiment [4]; in experiment [5]) was inactive. Also, the call (with Caspase-3 (Homo sapiens); in experiment [6]; in experiment [7]) was inactive.
Take `CCN(CC)CCO`: the molecule was called inactive (in [1]; in experiment [2]; with BCL2L11 (gene 10018); in experiment [3]; in experiment [4]; in [5]). In addition, the molecule was classed as inactive (with Caspase-3 (Homo sapiens); in [6]; in experiment [7]).
Turning to `O=C(Oc1ccc(Br)cc1)N1CCN2CCC1CC2`, the molecule was classed as inactive (in [1]; in [2]; with BCL2L11 (gene 10018); in experiment [3]; in experiment [4]; in [5]). For the same molecule, the molecule was classed as inactive (with Caspase-3 (Homo sapiens); in [7]). The AC50 in experiment [6] is 66.7 µM (active).
For the molecule `C=CCc1ccc2c(c1)OCO2`, the call (in [1]; in experiment [2]; in the experiment with BCL2L11 (gene 10018); in experiment [3]; in experiment [4]; in experiment [5]) was inactive. Further, the outcome (with Caspase-3 (Homo sapiens); in experiment [6]; in experiment [7]) was inactive.
Turning to `CS(=O)(=O)NC(=O)c1cc(Oc2ccc(C(F)(F)F)cc2Cl)ccc1[N+](=O)[O-]`, the call (in experiment [1]; in experiment [2]; in the experiment with BCL2L11 (gene 10018); in experiment [3]; in experiment [4]; in experiment [5]) was inactive. For the same molecule, the molecule was classed as inactive (with Caspase-3 (Homo sapiens); in experiment [6]; in experiment [7]).
